Measured values: PubChem BioAssay (NCATS)
Results filed as inconclusive are left out. Calls of active or inactive are those of the source. Calls come from the whole dose curve; as a rule, active = well fitted cell-killing curve with a large enough effect; inconclusive = small, poorly fitted or top-dose-only effect, or effect the other way; inactive = flat fitted curve, though single readings scatter.

Legend:
Experiment in all cases: Primary qHTS to identify gynecologic anti-cancer compounds using libraries of approved drugs and bioactive compounds (AID 1345084); note: nearly all actives have a fitted effect of over 55% in size
CAOV3 = conditions: Gynecologic cancer cell panel viability, ATPlite luminescence, 48 h; series mostly up to 57.5 µM
Method in brief: (§1)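 48 h compound exposure at 37 C, 5% CO2; five-point qHTS. ATPlite luminescence readout of cell ATP.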

CASKI = conditions: Gynecologic cancer cell panel viability, ATPlite luminescence, 48 h; series mostly up to 57.5 µM
Method in brief: as §1

Es-2 = conditions: Gynecologic cancer cell panel viability, ATPlite luminescence, 48 h; series mostly up to 57.5 µM
Method in brief: as §1

HeLa = conditions: Gynecologic cancer cell panel viability, ATPlite luminescence, 48 h; series mostly up to 57.5 µM
Method in brief: as §1

Hek293T = conditions: Gynecologic cancer cell panel viability, ATPlite luminescence, 48 h, control line for the selectivity index; series mostly up to 57.5 µM
Method in brief: as §1

JEG-3 = conditions: Gynecologic cancer cell panel viability, ATPlite luminescence, 48 h; series mostly up to 57.5 µM
Method in brief: as §1

OV90 = conditions: Gynecologic cancer cell panel viability, ATPlite luminescence, 48 h; series mostly up to 57.5 µM
Method in brief: as §1

PA-1 = conditions: Gynecologic cancer cell panel viability, ATPlite luminescence, 48 h; series mostly up to 57.5 µM
Method in brief: as §1

SKOV3 = conditions: Gynecologic cancer cell panel viability, ATPlite luminescence, 48 h; series mostly up to 57.5 µM
Method in brief: as §1

Tov-21-G = conditions: Gynecologic cancer cell panel viability, ATPlite luminescence, 48 h; series mostly up to 57.5 µM
Method in brief: as §1

Tov112D = conditions: Gynecologic cancer cell panel viability, ATPlite luminescence, 48 h; series mostly up to 57.5 µM
Method in brief: as §1

Measured: Potency

C=C[C@H]1[C@H](O[C@@H]2O[C@H](CO[C@@H]3OC[C@](O)(CO)[C@H]3O)[C@@H](O)[C@H](O)[C@H]2O)OC=C2C(=O)OCC[C@H]21
inactive: all assays above

C=C1CC[C@H]2[C@@](C)(CCC[C@@]2(C)C(=O)O)[C@@H]1CCC(C)CCO (some centres undefined)
inactive: all assays above

CC1(C)O[C@@]2(C)CC[C@@H]1C[C@@H]2OC1OC(CO)C(O)C(O)C1O (some centres undefined)
inactive: all assays above

COc1ncc(-c2ccc3c(Nc4cc(Oc5cc(F)cc(F)c5)cc(C(=O)O)c4)c(S(=O)(=O)NC4CC4)cnc3c2)c(OC)n1
inactive: all assays above

C[C@H]1C[C@H]2[C@@H]3CCC4=CC(=O)C=C[C@]4(C)[C@@]3(F)[C@@H](O)C[C@]2(C)[C@@]1(O)C(=O)COP(=O)(O)O
inactive: all assays above

C=C1CC2C3(C)C(OC(C)=O)CC(=O)OC(C)(C)C3C(O)C(OC(C)=O)C2(C)C2C(=O)OC(C)C(=O)C12C (centres undefined)
inactive: all assays above

C[C@H](NCc1ccc(OCc2ccccc2F)cc1)C(N)=O
inactive: all assays above

CC1C/C=C/C=C\CCCCC(O)C/C=C/C(=O)O1 (centres undefined)
inactive: all assays above

CC(C)(C)NCC(O)COc1cccc2c1CCCC2=O (centres undefined)
inactive: all assays above

COc1cc(CCc2ccccc2)c(C(=O)O)c2c1CC(C(C)(C)O)O2 (centres undefined)
inactive: all assays above

OC[C@H]1O[C@@H](OC(CCCCc2ccc(O)cc2)CCc2ccc(O)cc2)[C@H](O[C@@H]2OC[C@](O)(CO)[C@H]2O)[C@@H](O)[C@@H]1O (some centres undefined)
inactive: all assays above

CCC[C@@H]1C[C@@H](C(=O)N[C@H](C(C)Cl)[C@H]2O[C@H](SC)[C@H](O)[C@@H](O)[C@H]2O)N(C)C1 (some centres undefined)
inactive: all assays above

CCOc1nc2cccc(C(=O)O)c2n1Cc1ccc(-c2ccccc2-c2noc(=O)[nH]2)cc1
inactive: all assays above

OC[C@H]1O[C@@H](Oc2cc(O)cc(-c3cc4ccc(O)cc4o3)c2)[C@H](O)[C@@H](O)[C@@H]1O
inactive: all assays above
